Only some compounds are listed: those with a hit (about 5.7% of all), similar ones and a draw of the others.
DRD3 agonist = D3 dopamine receptor (human) agonism; 410,000 tested, 0.58% active; D3R DiscoveRx beta-arrestin cells, luminescence, 90 min; max activation, %; AID 652048; in the data active = max activation above about 30%; also: 0% is about no effect
Target sequence (P35462 whole entry, looked up): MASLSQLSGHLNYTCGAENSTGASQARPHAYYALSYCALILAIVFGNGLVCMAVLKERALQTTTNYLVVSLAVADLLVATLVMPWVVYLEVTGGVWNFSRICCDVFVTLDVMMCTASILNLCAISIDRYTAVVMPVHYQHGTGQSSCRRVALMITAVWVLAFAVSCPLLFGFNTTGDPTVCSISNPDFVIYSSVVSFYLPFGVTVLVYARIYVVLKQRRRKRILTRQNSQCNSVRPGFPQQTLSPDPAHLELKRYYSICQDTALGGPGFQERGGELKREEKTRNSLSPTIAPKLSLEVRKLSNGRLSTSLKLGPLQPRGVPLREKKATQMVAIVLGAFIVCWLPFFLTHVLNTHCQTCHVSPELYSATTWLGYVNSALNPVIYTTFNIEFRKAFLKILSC
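Agonist-mode cell screen: cells plated at 1500/well and incubated overnight at 37 °C, then exposed to library compounds for 90 min at 37 °C. Detection reagent was added for 30–60 min at room temperature, and luminescence was read.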
HEK293 tox = cytotoxicity in counter-screen for GLP-1R inverse agonists. Potency, µM (highest dose often 38.3 µM), for inactives: at the highest dose activity change, negative = inhibition, actives largely listed as inhibitors. HEK293 cAMP-luciferase reporter cells, luminescence, 24 h. 410,000 tested, 0.13% active;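 also: loss of luciferase light is scored as toxicity; potency is read from the fitted curve at half-maximal effect; % is scaled to controls: 0 for no effect and ±100 for the full control effect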
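Here, cytotoxicity is scored as loss of luminescence. The MLSMR collection was tested on cells seeded in medium containing 10% Nu serum, with a 24 hr compound exposure preceded by 12 hours of culture.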
D3 antag = antagonists of human D3 dopamine receptor. P35462. D3R cells, DiscoveRx beta-arrestin luminescence, antagonist mode; stronger effect = lower value. max response, negative = inhibition, %. 360,000 tested, 2.5% active; in the data active = max response below about -50%; inconclusive = no clear call, values can overlap the other calls; also: % is scaled to controls: 0 for no effect and ±100 for the full control effect
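Cells plated overnight at 1500 cells/well, then exposed to library compounds with dopamine controls for 90 minutes at 37 degrees C. DiscoveRx reagent added for 30–60 minutes at room temperature; luminescence read, quantitative HTS format.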
ClpP mod = qHTS Assay for Activators of ClpP | 340,000 tested, 1.9% active | purified B. subtilis ClpP, FRET peptide cleavage, 20 min | Potency, µM (top dose mostly 57.5 µM), for the others: top-dose activity change, negative = active; active = well fitted falling curve with a large enough effect; inconclusive = small, poorly fitted or top-dose-only effect; inactive = no such curve, though single readings can be large or run the other way; also: potency is read from the fitted curve at half-maximal effect; the source files actives as falling curves though it sought activators and does not explain the sign; nearly all actives have a fitted effect of over 65% in size
Target sequence (P80244 whole entry, looked up): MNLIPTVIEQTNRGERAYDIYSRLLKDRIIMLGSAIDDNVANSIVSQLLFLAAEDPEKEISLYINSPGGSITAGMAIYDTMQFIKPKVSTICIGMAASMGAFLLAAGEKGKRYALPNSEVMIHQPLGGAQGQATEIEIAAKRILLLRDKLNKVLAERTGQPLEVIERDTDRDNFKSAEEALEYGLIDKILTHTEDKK
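ClpP 10 microg/mL final, pH 8 Tris/KCl buffer with BSA, glycerol, Tween-20; compound pinned in; FRET-FV substrate; RT 20 min; Ex320/Em430; ΔFRET vs ADEP 5.8 microM, DMSO, no enzyme.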
GLP1R inv ag = GLP-1 receptor (human) inverse agonism; P43220; HEK293 GLP-1R CRE-luciferase, luminescence, 24 h; GLP-1R form is constitutively active; Potency, µM (top dose mostly 38.3 µM), for the others: at the top dose activity change, negative = inhibition, most hits filed as inhibitors; 410,000 tested, 1.6% active; AID 624417; also: potency is read from the fitted curve at half-maximal effect; % is scaled to controls: 0 for no effect and ±100 for the full control effect; nearly all actives have a fitted effect of over 55% in size
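Stable HEK293 clone (constitutively active GLP-1R + cAMP-response luciferase); 200 cells/uL plated, 12 h pre-culture, compound 24 hr, 37 deg C/5% CO2; detection reagent 12 min RT; luminescence.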
GLP-1R agonist = GLP-1 receptor (human) agonism; P43220; HEK293 GLP-1R CRE-luciferase, luminescence, 4-6 h; cells express a hypersensitive GLP-1R form; Potency, µM (doses to about 45.6 µM), inactives show at the highest dose activation, hits mostly activators; 380,000 tested, 0.007% active; also: potency is read from the fitted curve at half-maximal effect; % of control where 0% means no effect
Active calls of the source: *; ? = inconclusive; / = no result given. Unless noted, calls follow the shape of the dose curve; as a rule, active = well fitted curve in the direction sought with a large enough effect; inconclusive = small, poorly fitted or top-dose-only effect, or another doubt; inactive = no such curve, though single readings can be large; an effect the other way counts as inactive or inconclusive.

SMILES	DRD3 agonist	HEK293 tox	D3 antag	ClpP mod	GLP1R inv ag	GLP-1R agonist
CC(=O)Nc1ccc(Nc2nc3ccccc3nc2NS(=O)(=O)c2ccc(Cl)c([N+](=O)[O-])c2)cc1	3.4	-25.9%	-91.0*	?	?	-0.2%
Cc1cccc(Nc2nnc(SCC(=O)NC3CCCc4ccccc43)s2)c1C (stereo not drawn)	1.6	-19.0%	-1.6	-6.3%	8.91µM*	5.2%
N#C/C(=C(/O)COC(=O)c1ccc(Cl)c(S(=O)(=O)N2CCOCC2)c1)c1nc2ccccc2[nH]1	5.1	191.9%	8.9	/	7.1%	10.3%
CCOC(=O)c1sc2nc(C)nc(NCc3ccccc3OC)c2c1C	33.2*	-0.4%	69.4	3.5%	2.7%	8.1%
CC(Nc1cccc2ccccc12)C(=O)N/N=C/c1ccc([N+](=O)[O-])cc1 (stereo not drawn)	9.2	13.9%	-18.3	0.2%	?	17.4%
COc1ccc(C2C(C(=O)c3ccccc3)=C(C)Nc3nc4ccccc4n32)c(OC)c1 (stereo not drawn)	1.2	-3.1%	-20.3	0.6%	-9.0%	0.6%
CCCCn1c2ccc(F)cc2c2nnc(SCCN(CC)CC)nc21	-19.9	1.6%	/	-0.8%	20.6%	7.9%
CC1(C(=O)NS(=O)(=O)c2cccc(C#N)c2)CCN1C(=O)Cc1cc(F)ccc1F (stereo not drawn)	2.0	-1.4%	-11.0	0.9%	23.7%	-5.1%
CC(=O)c1ccc(NC(=O)CSc2cn(CC(=O)N3CCCCC3)c3ccccc23)cc1	-6.8	-2.5%	/	-0.1%	16.8%	/
N#Cc1c(NC(=O)c2ccccc2Cl)n(Cc2ccccc2)c2nc3ccccc3nc12	-3.5	122.7%	?	-29.7%	?	-2.6%
Cc1ccc(NC(=O)CN2C(=O)COc3ccc(S(=O)(=O)N4CCCCC4)cc32)cc1N(C)C	3.0	-3.3%	/	-0.6%	?	/
Cc1c(OCC(=O)OC(C)C)ccc2c3c(c(=O)oc12)CCC3	0.4	7.7%	45.8	31.6µM*	31.1%	10.4%
COc1cc2[nH]c(=O)n(CCCCCC(=O)N3CC=C(c4ccccc4)CC3)c(=O)c2cc1OC	1.7	-18.8%	?	17.8µM*	-3.2%	-14.3%
COCCn1c(=NC(=O)c2ccco2)sc2cc(C(=O)OC)ccc21	1.2	-9.1%	0.0	-6.6%	12.7%	-3.2%
N#C/C(=C\c1ccc(OCc2ccc(C(=O)O)cc2)cc1)C(=O)N1CCOCC1	12.4	-15.5%	16.2	-0.2%	1µM*	-4.4%
C=C(C)CNC(=S)NN=C1c2ccccc2-c2ccccc21	-9.9	?	-13.8	/	?	11.2µM*
CCCC1=Nc2cc(C(=O)NCc3ccc(OC)cc3)ccc2Sc2ccc(C)cc21	-18.0	-25.0%	/	-2.0%	4.47µM*	-4.2%
CNc1ncnc(Sc2nc(N)nc3nc[nH]c23)c1[N+](=O)[O-]	-3.9	11.1%	1.6	-4.1%	-15.7%	-14.4%
Cc1ccc(-n2nnnc2CNC(=O)C(C)C)cc1C	15.0	-4.1%	/	0.0%	4.5%	/
COc1ccc(N2Cc3cccc(C(=O)Nc4cccc(F)c4)c3C2=O)cc1	-7.3	19.2%	/	-5.5%	9.5%	/
CCOc1ccc(CCNC(=O)C2CCN(c3ncnc4c3nc3n4CCCCC3)CC2)cc1	66.4*	-3.9%	/	0.3%	-24.3%	/
C1CCC(OCCN2CCN(CCOC3CCCCC3)CC2)CC1	-27.0	-4.5%	-63.0*	-1.7%	17.3%	2.9%
CCCCCCCCS(=O)c1sc2nc(C)cc(C)c2c1N (stereo not drawn)	7.5	-16.0%	27.7	-24.1%	?	4.9%
COC(=O)c1cc2sc(C)cc2n1CC(=O)Nc1cccc(SC)c1	-11.2	-5.2%	/	-22.3%	-3.0%	/
Cc1cccc(NC(=O)c2c(N)sc3c2CCC(C)C3)c1 (stereo not drawn)	-7.5	1.1%	/	2.0%	10.7%	/
SMILES	DRD3 agonist	HEK293 tox	D3 antag	ClpP mod	GLP1R inv ag	GLP-1R agonist
COc1ccc(Br)cc1CN1CCN(c2ncccn2)CC1	-21.5	-5.0%	?	0.8%	?	15.7%
C=CCC[C@H](Cc1ccc(F)cc1)C(=O)OC[C@H](Cc1c[nH]c2ccccc12)NC(=O)[C@H](CC=C)CC(=O)N(CCO)Cc1ccccc1	-6.4	9.8%	0.3	-2.1%	?	-1.8%
COc1ccc(F)cc1C(=O)C1CCCN(Cc2cccn2-c2ccccn2)C1 (stereo not drawn)	-25.7	?	?	/	?	11.1%
Cc1ccc(Cn2c(C(=O)NCCCN3CCOCC3)cc3sccc32)cc1	-55.1	1.5%	-50.8*	1.3%	0.0%	0.5%
COc1cccc(/C=C/C(=O)c2ccc(NC3=NCCCS3)cc2)c1	-8.2	?	-53.7*	/	?	8.0%
Cc1onc(-c2ccc(Cl)cc2)c1-c1ccnc(SCC(=O)Nc2cc(Cl)cc(Cl)c2)n1	-5.6	-17.6%	?	/	3.55µM*	1.6%
CC(C(=O)Nc1ccccc1-c1ccccc1)N1CCN(S(=O)(=O)c2ccccc2)CC1 (stereo not drawn)	1.9	-3.3%	0.0	-6.5%	-21.9%	-2.7%
CCCCC(=O)N(C)c1c(CC)nc2c(OCc3ccc(C(F)(F)F)cc3)cccn12	-10.8	-12.4%	-15.1	-0.6%	11.2µM*	-3.8%
O=C(CN1CCC(C(=O)c2ccc(F)cc2)CC1)Nc1ccccc1	-27.6	4.2%	-80.5*	0.5%	0.0%	10.3%
Brc1ccc(C2Nc3cccc4cccc(c34)N2)cc1	-12.2	-3.1%	-63.3*	/	7.7%	-0.2%
COc1ccc2ccc(OC)c(/C=N/NC(=O)c3cc4ccccc4o3)c2c1	-8.5	5.4%	-87.5*	-25.9%	?	-2.2%
Cc1nc2c(sc(=S)n2Cc2ccco2)c(=O)n1CC(=O)Nc1ccccc1	-14.5	-6.5%	-10.9	1.1%	4.47µM*	-2.2%
Cc1ccc(CNCC(O)(c2ccccc2)c2ccccc2)cc1	-8.9	1.7%	12.9	-1.7%	?	-3.3%
CN1CCN(C(=S)c2ccc(Cl)cc2)CC1	-0.4	-1.2%	-86.9*	1.9%	-6.7%	-7.4%

Bioassay records as filed in PubChem BioAssay.
